aSyn yeast inh – inhibitors of alpha-synuclein toxicity in yeast; Yeast expressing alpha-synuclein, growth rescue, BacTiter-Glo, 24 h; 0.14% of 370,000 active; Potency, µM (titrated, usually from 46.1 µM), for the others: at the highest dose growth rescue (activation), hits mostly activators; AID 652106; note: % of control where 0% means no effect; nearly all actives have a fitted effect of over 65% in size
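Readout is rescue of growth in alpha-synuclein-expressing yeast, so inhibitors of toxicity appear as activators. Growth after 24 hr at 30 deg C in galactose medium is quantified by luminescence.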
Chronic BCR inh – chronic active BCR signaling inhibition. ABC-DLBCL IkBa-CBG/CBR reporter, luminescence ratio, 4 h. Potency, µM (top dose mostly 46.1 µM), without a hit: top-dose activity change, negative = inhibition, hits mostly inhibitors. 0.05% of 340,000 active; active = well fitted inhibition curve with a large enough effect in the signal ratio, with a control signal flat, not every such curve was filed as active; inconclusive = small, poorly fitted or top-dose-only effect, or effect the other way, or a change in a side signal; the % refers to the signal ratio;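 note: plate controls were basal doxycycline-induced cells for no effect and cells given 10 µM MG132 for full effect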
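Cell line TMD8 (human ABC DLBCL), stably expressing tet-inducible CBG68-IkBa fusion and CBR; IMDM/0.5% FBS; cpd up to 46 uM; dox induction, 4 h, 37C/5% CO2; dual luminescence; green/red ratio; MG132 control.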
TDP-43 yeast inh – inhibitors of TDP-43 toxicity in yeast | TDP-43 expressing yeast growth rescue, BacTiter-Glo, 24 h | Potency, µM (doses to about 46.1 µM), inactives show at the top dose growth rescue (activation), most hits filed as activators | 1.8% of 410,000 active | AID 652104; note: % of control where 0% means no effect; nearly all actives have a fitted effect of over 50% in size
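In this qHTS, compounds that restore growth of yeast expressing TDP-43 appear as activators. Cells (OD600=0.02, galactose medium, raffinose-pregrown) are incubated with compound 24 hr at 30 deg C and growth is quantified by BacTiter-Glo.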
FUS yeast rescue – suppressors of FUS proteinopathy in yeast. S. cerevisiae FUS-expressing, growth rescue, OD600, 24 h. Potency, µM (doses to about 76.6 µM), actives largely listed as activators. 0.24% of 390,000 active;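 note: plate controls were DMSO vehicle for no effect and reference control for full effect; nearly all actives have a fitted effect of over 55% in size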
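FUS-expressing yeast, raffinose-pregrown, induced in 2% galactose minimal medium at OD 0.005; compounds in a dilution series, 24hr at 30C. Growth restoration read as absorbance at 600 nm. CP55940 positive control, DMSO negative.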
Abeta yeast res – restores growth of yeast expressing A-beta42 peptide | 0.063% of 410,000 active | Potency, µM (series often up to 46.1 µM), usual class: activators | yeast expressing A-beta42, growth rescue, OD600, 48 h; response scale: 0% DMSO, 100% iron-clioquinol control; note: nearly all actives have a fitted effect of over 55% in size
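Growth rescue measured by 600 nm absorbance after 48 h yeast culture at 30 C with compound. Values normalized between DMSO and an equimolar ferric chloride plus clioquinol control.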
uPA generation – inhibitors of cell surface uPA generation; cell surface uPA generation assay, qHTS; Potency, µM (doses to about 38.3 µM), inactives show top-dose activity change, negative = inhibition, usual class: inhibitors; 0.31% of 330,000 active; active = well fitted inhibition curve with a large enough effect; inconclusive = small, poorly fitted or top-dose-only effect; inactive = no such curve, though single readings can be large or run the other way; tested in mouse RAW 264.7 cells; note: % is set by controls: 0 for no effect and ±100 for the full control effect; nearly all actives have a fitted effect of over 55% in size
* hit, by the source's call; [ ] = dose if it differs, or a comment. Hits are enriched below; roughly 2.3% of the tested compounds scored in any of these assays. Unless noted, calls come from the whole dose curve; as a rule, active = well fitted curve in the direction sought with a large enough effect; inconclusive = small, poorly fitted or top-dose-only effect, or another doubt; inactive = no such curve, though single readings can be large; an effect the other way counts as inactive or inconclusive. Potency is the fitted concentration of half-maximal effect.

Screening CCOc1cccc(C(=O)N/N=C/c2coc3ccccc3c2=O)c1 returned aSyn yeast inh 1%, Chronic BCR inh inconclusive, TDP-43 yeast inh 22µM*, FUS yeast rescue inactive, Abeta yeast res inactive and uPA generation 10%.
`COCCn1c(CCC(=O)O)ccc1-c1cccs1` gave aSyn yeast inh 11%, Chronic BCR inh 1%, TDP-43 yeast inh -18%, FUS yeast rescue inactive, Abeta yeast res inactive and uPA generation -6%.
`O=S(=O)(NCCc1csc2nc(-c3ccccc3)nn12)c1cc(F)ccc1F` gave Chronic BCR inh inconclusive, TDP-43 yeast inh 22µM*, FUS yeast rescue inactive and Abeta yeast res inconclusive.
Cc1cc(C)c2c(c1)-c1cc(C)nn1C(c1ccc3c(c1)OCO3)N2 (stereo unspecified) was read as aSyn yeast inh 11%, Chronic BCR inh 0%, TDP-43 yeast inh 18µM*, FUS yeast rescue inactive, Abeta yeast res inactive and uPA generation 0%.
Screening O=C(N/N=C/c1cccc2cccnc12)c1ccccc1O returned aSyn yeast inh 22µM*, Chronic BCR inh inconclusive, TDP-43 yeast inh -14%, FUS yeast rescue inactive, Abeta yeast res inconclusive and uPA generation 5µM*.
For CCC(C)[C@@H](NC(=O)OC(C)(C)C)c1nnc(S(=O)(=O)Cc2cccc(C)c2)o1 (stereo partly specified) the results were aSyn yeast inh 7%, Chronic BCR inh inconclusive, TDP-43 yeast inh 7.9µM*, FUS yeast rescue inactive, Abeta yeast res inactive and uPA generation -19%.
Screening COc1cc(C(=O)N2CCc3c([nH]c4ccccc34)C2c2ccc(F)cc2)cc(OC)c1OC (stereo unspecified) returned TDP-43 yeast inh -6%, FUS yeast rescue inactive and Abeta yeast res inactive.
`CC(c1ccccc1)N1C(=O)c2cccnc2C1=O` (stereo unspecified) gave aSyn yeast inh 1%, Chronic BCR inh 1%, TDP-43 yeast inh 2µM*, FUS yeast rescue inactive, Abeta yeast res inactive and uPA generation 1%.
CCCn1nc(NC(=O)C2CCCO2)c2cc3cc(C)ccc3nc21 (stereo unspecified) was read as aSyn yeast inh -2%, Chronic BCR inh inconclusive, TDP-43 yeast inh 35µM*, FUS yeast rescue inactive, Abeta yeast res inactive and uPA generation -3%.
O=C(CCCC(=O)c1ccccc1)Nc1ccc(F)cc1 was read as aSyn yeast inh -8%, Chronic BCR inh 3%, TDP-43 yeast inh 5.6µM*, FUS yeast rescue inactive, Abeta yeast res inactive and uPA generation 9%.
Screening COc1ccc2oc(C)c(C(=O)c3ccc([N+](=O)[O-])cc3)c2c1 returned aSyn yeast inh 8%, Chronic BCR inh inconclusive, TDP-43 yeast inh 22µM*, Abeta yeast res inactive and uPA generation 2%.
`CC1=C(c2ccc(C)c(C)c2)S(=O)(=O)N=C1N1CCC(C(=O)NC(C)Cc2ccco2)CC1` (stereo unspecified) gave TDP-43 yeast inh 18%, FUS yeast rescue inactive and Abeta yeast res inactive.
For c1ccc(CNc2nc(NCc3ccco3)nc(N3CCOCC3)n2)cc1 the results were aSyn yeast inh 3%, Chronic BCR inh inconclusive, TDP-43 yeast inh 21%, FUS yeast rescue inactive, Abeta yeast res inactive and uPA generation 10%.
Screening CCCc1nc2ccccc2c(=O)n1CC(=O)c1ccc(OC)cc1 returned aSyn yeast inh -5%, Chronic BCR inh 1%, TDP-43 yeast inh -24%, FUS yeast rescue inactive, Abeta yeast res inactive and uPA generation 6%.
Screening COc1cc(/C=N/NC(=O)c2cc(-c3ccccc3)sc2N)cc(OC)c1OC returned aSyn yeast inh 7%, Chronic BCR inh inconclusive, TDP-43 yeast inh 4%, FUS yeast rescue inactive, Abeta yeast res inactive and uPA generation -18%.
`CC1=Nc2cc(C(=O)NCc3ccccc3Cl)ccc2Sc2c(C)ccc(C)c21` gave aSyn yeast inh -2%, TDP-43 yeast inh 9%, FUS yeast rescue inactive and Abeta yeast res inactive.
Screening C[C@@H](C(=O)NCC1CCCO1)N1C(=O)N2CCc3c([nH]c4ccccc34)[C@@]2(C)C1=O (stereo partly specified) returned aSyn yeast inh -4%, Chronic BCR inh 12%, TDP-43 yeast inh 14%, FUS yeast rescue inactive, Abeta yeast res inactive and uPA generation -4%.
For Cc1onc(-c2ccccc2)c1C(=O)OCC(=O)c1ccc(F)cc1 the results were aSyn yeast inh 0%, TDP-43 yeast inh 20µM*, FUS yeast rescue inactive and Abeta yeast res inactive.
Screening O=C(NC12CC3CC(CC(C3)C1)C2)c1ccc([N+](=O)[O-])o1 returned aSyn yeast inh -28%, Chronic BCR inh -2%, TDP-43 yeast inh 20µM*, FUS yeast rescue inactive, Abeta yeast res inactive and uPA generation inconclusive.
Screening Cc1cc(/C=N/NC(N)=S)c(C)n1-c1cccc(Cl)c1 returned aSyn yeast inh 17%, Chronic BCR inh -16%, TDP-43 yeast inh 2%[0.397 µM], FUS yeast rescue inactive, Abeta yeast res 10µM* and uPA generation -4%.
Screening CC1(C(=O)NCC2CC2)CCN1C(=O)C/C=C/c1ccccc1 (stereo unspecified) returned aSyn yeast inh 6%, TDP-43 yeast inh 20%, FUS yeast rescue inactive and Abeta yeast res inactive.
Screening CCc1ccccc1NC(=O)NC1CCCCC1 returned aSyn yeast inh -2%, Chronic BCR inh -24%, TDP-43 yeast inh -16%, FUS yeast rescue inactive, Abeta yeast res inactive and uPA generation 1%.
Screening COc1cc(/C=N/NC(=O)CCn2c3ccccc3c3ccccc32)cc(OC)c1OC returned aSyn yeast inh 3%, Chronic BCR inh inconclusive, TDP-43 yeast inh 16%, FUS yeast rescue inactive, Abeta yeast res inactive and uPA generation 3%.
`Cc1ccc(S(=O)(=O)N2CCN(Cc3nc4ccc(C)cc4o3)CC2)cc1` gave TDP-43 yeast inh -15%, FUS yeast rescue inactive and Abeta yeast res inactive.
For COc1ccc(-c2csc3ncnc(N4CCN(c5ccccc5O)CC4)c23)cc1 the results were aSyn yeast inh inconclusive, Chronic BCR inh -13%, TDP-43 yeast inh 18µM*, FUS yeast rescue inactive, Abeta yeast res inactive and uPA generation 12%.
O=C(NCc1ccc(Cl)cc1)c1cc(-c2cccs2)on1 was read as aSyn yeast inh 5%, Chronic BCR inh 1%, TDP-43 yeast inh -15%, FUS yeast rescue inactive and Abeta yeast res inactive.
`O=C(c1ccc(N2C(=O)c3ccccc3C2=O)cc1)N1CCCCC1` gave aSyn yeast inh 1%, Chronic BCR inh inconclusive, TDP-43 yeast inh 10%, FUS yeast rescue inactive, Abeta yeast res inactive and uPA generation 7%.
